Source: PubChem BioAssay
For some assays here: Results with a measured potency or affinity are listed apart. Activity calls are given as the source filed them. Unless noted, how the calls were made is not given here.

Tests used:
[1] = antimalarial activity against Dd2 strain (AID 2302;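 active means growth inhibition above 50% at the single 2 µM test dose, taken to imply half-maximal potency below 2 µM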;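 further: 0% = DMSO untreated growth and 100% = chloroquine plus artemisinin killed control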); conditions: P. falciparum Dd2 in RBCs, LDH growth readout, 72 h; at 2 µM; stronger effect = higher value
[2] = HepG2 cytotoxicity, primary screen, cytotoxicity control for P. falciparum antimalarial project, cell-based, ATP luminescence (AID 2303;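 active means inhibition above 50%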;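 further: 0% = DMSO wells and 100% = digitonin-killed cells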); conditions: HepG2 viability, 24-48 h, at 10 µM, stronger effect = higher value
[3] = target: L-lactate dehydrogenase (Plasmodium falciparum (isolate CDC / Honduras)) (UniProt Q27743); test: PfLDH activity inhibition – cell lysate, 3D7 strain, counter-screen for P. falciparum growth inhibition project (AID 2304);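 further: 0% = vehicle and 100% = reference inhibitor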; conditions: P. falciparum 3D7 crude extract, LDH APAD/NBT absorbance; at 2 µM; stronger effect = higher value
Chain of L-lactate dehydrogenase (Plasmodium falciparum (isolate CDC / Honduras)) (Q27743 whole entry, looked up): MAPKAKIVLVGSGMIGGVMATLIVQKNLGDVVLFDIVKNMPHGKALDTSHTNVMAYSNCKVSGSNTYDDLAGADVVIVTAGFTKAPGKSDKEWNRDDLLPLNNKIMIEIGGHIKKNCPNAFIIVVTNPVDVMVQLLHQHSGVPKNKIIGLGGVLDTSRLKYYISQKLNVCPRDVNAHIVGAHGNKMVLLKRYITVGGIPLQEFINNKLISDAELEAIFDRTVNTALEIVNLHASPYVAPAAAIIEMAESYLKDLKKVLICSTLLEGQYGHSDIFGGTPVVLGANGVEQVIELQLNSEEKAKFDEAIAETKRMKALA

[4] = inhibition of 3D7 malaria parasite growth – strain 3D7 (AID 2306);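 further: 0% = DMSO wells and 100% = chloroquine plus artemisinin control wells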; conditions: P. falciparum 3D7 erythrocytic growth, LDH absorbance, 72 h; at 2 µM; stronger effect = higher value
[5] = target: Calcium-dependent protein kinase 1 (Plasmodium falciparum (isolate 3D7)) (UniProt P62344); test: PfCDPK1 kinase inhibitors, biochemical, TCAMS library (AID 1159585; cut-off not given, nearly all actives have IC50 up to about 0.98 µM;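 further: inhibitors leave more ATP so luminescence rises with inhibition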); conditions: recombinant PfCDPK1, Kinase-Glo ATP depletion luminescence
Chain of Calcium-dependent protein kinase 1 (Plasmodium falciparum (isolate 3D7)) (P62344 whole entry, looked up): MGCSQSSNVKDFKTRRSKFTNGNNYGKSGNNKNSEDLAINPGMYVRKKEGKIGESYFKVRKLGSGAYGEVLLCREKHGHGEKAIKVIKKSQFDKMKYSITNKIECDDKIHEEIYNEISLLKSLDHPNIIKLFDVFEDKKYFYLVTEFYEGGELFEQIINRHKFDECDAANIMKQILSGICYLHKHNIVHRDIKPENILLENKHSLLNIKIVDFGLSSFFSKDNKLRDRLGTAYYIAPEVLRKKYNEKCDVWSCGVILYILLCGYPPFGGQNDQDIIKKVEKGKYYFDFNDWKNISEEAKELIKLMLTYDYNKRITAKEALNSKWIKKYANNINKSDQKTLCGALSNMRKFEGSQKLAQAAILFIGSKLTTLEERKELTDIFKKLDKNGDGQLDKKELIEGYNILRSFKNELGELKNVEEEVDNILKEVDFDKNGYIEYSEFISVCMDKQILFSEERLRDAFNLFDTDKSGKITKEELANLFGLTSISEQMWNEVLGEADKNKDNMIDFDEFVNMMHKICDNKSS

[6] = target: Plasmodium falciparum protein kinase 6 (PK6, PF3D7_1337100) (UniProt Q8IDW1); test: PfPK6 kinase inhibitors, biochemical, TCAMS library (AID 1159586); conditions: recombinant PfPK6, Kinase-Glo ATP depletion luminescence
Chain of Plasmodium falciparum protein kinase 6 (PK6, PF3D7_1337100) (Q8IDW1 1-305): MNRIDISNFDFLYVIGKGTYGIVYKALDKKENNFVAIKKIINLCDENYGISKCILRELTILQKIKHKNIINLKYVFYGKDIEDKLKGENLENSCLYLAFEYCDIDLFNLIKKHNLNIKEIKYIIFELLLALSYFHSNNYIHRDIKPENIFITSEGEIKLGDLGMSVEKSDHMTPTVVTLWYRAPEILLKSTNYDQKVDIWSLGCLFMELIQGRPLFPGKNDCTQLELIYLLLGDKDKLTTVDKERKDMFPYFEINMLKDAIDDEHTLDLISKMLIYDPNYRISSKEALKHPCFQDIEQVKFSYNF

[7] = target: Protein kinase 7 (PK7), Plasmodium falciparum 3D7 (PF3D7_0213400) (UniProt Q7YTF7); test: inhibition of Plasmodium PK7 catalytic activity – biochemical, TCAMS antimalarial set, Kinase-Glo luminescence (AID 1159587); conditions: recombinant PfPK7, Kinase-Glo ATP depletion luminescence
Chain of Protein kinase 7 (PK7), Plasmodium falciparum 3D7 (PF3D7_0213400) (Q7YTF7 1-343): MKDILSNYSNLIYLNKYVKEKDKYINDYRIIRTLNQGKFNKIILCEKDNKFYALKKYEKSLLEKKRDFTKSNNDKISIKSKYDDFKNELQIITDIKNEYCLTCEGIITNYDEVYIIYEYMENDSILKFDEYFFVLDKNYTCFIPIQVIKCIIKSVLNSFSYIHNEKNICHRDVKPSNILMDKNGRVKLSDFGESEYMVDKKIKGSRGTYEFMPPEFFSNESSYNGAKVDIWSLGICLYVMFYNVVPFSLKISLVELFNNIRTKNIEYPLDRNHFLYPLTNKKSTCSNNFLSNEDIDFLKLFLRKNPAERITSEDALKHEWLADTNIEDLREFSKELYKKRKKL

[8] = target: Calcium-dependent protein kinase 4 (Plasmodium falciparum (isolate 3D7)) (UniProt Q8IBS5); test: PfCDPK4 kinase inhibitors, biochemical, TCAMS library (AID 1159588; cut-off not given, nearly all actives have IC50 up to about 0.91 µM); conditions: recombinant PfCDPK4, Kinase-Glo ATP depletion luminescence
Chain of Calcium-dependent protein kinase 4 (Plasmodium falciparum (isolate 3D7)) (Q8IBS5 whole entry, looked up): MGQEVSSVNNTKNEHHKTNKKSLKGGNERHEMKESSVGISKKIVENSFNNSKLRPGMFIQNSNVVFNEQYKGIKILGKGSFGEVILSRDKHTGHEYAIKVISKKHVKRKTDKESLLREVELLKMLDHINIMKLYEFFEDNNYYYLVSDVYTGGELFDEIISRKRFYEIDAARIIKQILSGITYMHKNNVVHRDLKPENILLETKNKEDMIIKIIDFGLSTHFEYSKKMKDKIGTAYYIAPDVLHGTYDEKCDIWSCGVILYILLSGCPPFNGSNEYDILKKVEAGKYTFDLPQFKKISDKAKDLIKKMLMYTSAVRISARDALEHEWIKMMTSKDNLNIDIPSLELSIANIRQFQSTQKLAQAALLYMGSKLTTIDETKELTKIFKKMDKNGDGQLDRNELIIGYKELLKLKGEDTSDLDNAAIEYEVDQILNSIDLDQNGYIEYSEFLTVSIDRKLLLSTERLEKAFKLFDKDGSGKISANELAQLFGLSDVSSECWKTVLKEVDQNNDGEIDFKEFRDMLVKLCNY

COC(=O)c1ccc2c(-c3nc4ccc(OC)cc4[nH]3)c[nH]c2c1
inactive: growth inhibition [1] 31% | inhibition [2] 0% | inhibition [3] 5% | outcome [5] | outcome [6] | outcome [7] | outcome [8]
active: growth inhibition [4] 95%

NC(=NCCCCCCCCN=C(N)Nc1ccc(Cl)cc1)Nc1ccc(Cl)cc1
inactive: inhibition [2] 10% | inhibition [3] -5% | outcome [5] | outcome [6] | outcome [7] | outcome [8]
active: growth inhibition [1] 89% | growth inhibition [4] 93%

Cc1ccc(-c2cc(C(=O)Nc3ccc(S(=O)(=O)N4CCCCC4C)cc3)[nH]n2)c(O)c1 (stereo not given)
active: growth inhibition [1] 99% | growth inhibition [4] 100%
inactive: inhibition [2] 37% | inhibition [3] 0% | outcome [5] | outcome [6] | outcome [7] | outcome [8]

CC(C)(C)c1ccc(C(=O)Nc2ccc3nc4c(c(N)c3c2)CCCC4)cc1
active: growth inhibition [1] 99% | growth inhibition [4] 100%
inactive: inhibition [2] 21% | inhibition [3] -4% | outcome [5] | outcome [6] | outcome [7] | outcome [8]

CCN(CC)CCCC(C)Nc1c2ccccc2nc2c1ccc1ccccc12 (stereo not given)
active: growth inhibition [4] 96%
inactive: growth inhibition [1] 34% | inhibition [2] 18% | inhibition [3] 3% | outcome [5] | outcome [6] | outcome [7] | outcome [8]

COc1cc(NC(=O)c2cccc([N+](=O)[O-])c2)cc(S(=O)(=O)c2ccc(Cl)cc2)c1
active: growth inhibition [4] 88%
inactive: growth inhibition [1] 23% | inhibition [2] -12% | inhibition [3] -3% | outcome [5] | outcome [6] | outcome [7] | outcome [8]

CS(=O)(=O)N(c1ccc(F)cc1)c1cc(C(=O)N[C@@H](Cc2ccccc2)[C@H](O)CNCc2cccc(C(F)(F)F)c2)cc(N2CCCC2=O)c1
inactive: inhibition [2] -4% | inhibition [3] -1% | outcome [5] | outcome [6] | outcome [7] | outcome [8]
active: growth inhibition [1] 65% | growth inhibition [4] 91%

CCCCNc1c(C(=O)OCC)c(C)nc2c1[nH]c1ccccc12
inactive: inhibition [2] -3% | inhibition [3] 3% | outcome [5] | outcome [6] | outcome [7] | outcome [8]
active: growth inhibition [1] 58% | growth inhibition [4] 100%

COc1cc(OC)c(OC)cc1C=NNc1cc(C)nc2ccccc12
inactive: inhibition [2] 5% | inhibition [3] 0% | outcome [5] | outcome [6] | outcome [7] | outcome [8]
active: growth inhibition [1] 95% | growth inhibition [4] 100%

COc1ccc2nccc([C@@H](O)CN3CCC(NC(=O)C(c4cc5ccccc5o4)N4CCN(c5ccc(F)cc5)CC4)CC3)c2c1 (stereo not given in full)
active: growth inhibition [1] 98% | growth inhibition [4] 100%
inactive: inhibition [2] 15% | inhibition [3] -1% | outcome [5] | outcome [6] | outcome [7] | outcome [8]

COc1cccc(CNC[C@@H](O)[C@H](Cc2ccccc2)NC(=O)c2cc(N3CCCC3=O)c3[nH]cc(C(C)C)c3c2)c1
active: growth inhibition [1] 98% | growth inhibition [4] 96%
inactive: inhibition [2] 5% | inhibition [3] 3% | outcome [5] | outcome [6] | outcome [7] | outcome [8]

COc1cc2nc(NCC3CCCCC3)nc(NCc3ccccc3)c2cc1OC
active: growth inhibition [1] 101% | growth inhibition [4] 101%
inactive: inhibition [2] 18% | inhibition [3] 7% | outcome [5] | outcome [6] | outcome [7] | outcome [8]

CC1=C(C(=O)OC(C)C)C(c2ccccc2Cl)C2=C(CC(c3ccccc3)CC2=O)N1 (stereo not given)
inactive: inhibition [2] 15% | inhibition [3] 1% | outcome [5] | outcome [6] | outcome [7] | outcome [8]
active: growth inhibition [1] 84% | growth inhibition [4] 93%

COc1ccc(CNC2CCN(C)CC2)cc1-c1ccc(S(=O)(=O)NC2CCC2)cc1
active: growth inhibition [1] 76% | inhibition [2] 58% | growth inhibition [4] 98%
inactive: inhibition [3] 1% | outcome [5] | outcome [6] | outcome [7] | outcome [8]

CC(C)S(=O)(=O)N1CCN(Cc2ccc3c(c2)nc(NC(=O)c2ccsc2)n3C[C@H](O)c2ccccc2)CC1
inactive: inhibition [3] 0% | outcome [5] | outcome [6] | outcome [7] | outcome [8]
active: growth inhibition [1] 72% | inhibition [2] 56% | growth inhibition [4] 91%

COc1ccc2nccc([C@@H](O)CN3CCC(CO)(NCc4cc5ccccc5o4)CC3)c2c1
active: growth inhibition [4] 85%
inactive: growth inhibition [1] 7% | inhibition [2] 12% | inhibition [3] -1% | outcome [5] | outcome [6] | outcome [7] | outcome [8]

CNC(=O)c1ccccc1Nc1cc(Nc2cc(OC)ccn2)ncc1Cl
inactive: inhibition [3] 5% | outcome [5] | outcome [6] | outcome [7] | outcome [8]
active: growth inhibition [1] 100% | inhibition [2] 69% | growth inhibition [4] 100%

CCc1nc2c(cnn2CC)c(NC2CCOCC2)c1CNC(=O)N1CCOCC1
inactive: growth inhibition [1] 48% | inhibition [2] 0% | inhibition [3] 4% | outcome [5] | outcome [6] | outcome [7] | outcome [8]
active: growth inhibition [4] 98%

Cc1cccc2c(CON3C(N)=NC(N)=NC3(C)C)cccc12
inactive: inhibition [3] -1% | outcome [5] | outcome [6] | outcome [7] | outcome [8]
active: growth inhibition [1] 94% | inhibition [2] 64% | growth inhibition [4] 94%

COc1ccc(-c2nonc2NC(=O)c2cccc(C)c2)cc1OC
active: growth inhibition [4] 97%
inactive: growth inhibition [1] 8% | inhibition [2] 24% | inhibition [3] -1% | outcome [5] | outcome [6] | outcome [7] | outcome [8]

O=C(/C=C/c1ccc(Cl)c(Cl)c1)NC1CCC(CN2CCC(c3nc4ncccc4[nH]3)CC2)CC1 (stereo not given)
inactive: growth inhibition [1] 2% | inhibition [2] 7% | inhibition [3] -1% | outcome [5] | outcome [6] | outcome [7] | outcome [8]
active: growth inhibition [4] 101%

O=S(=O)(NCCN1CCCC1)c1ccc(-c2ccc(CNC3Cc4ccccc4C3)cc2)cc1
inactive: inhibition [3] 5% | outcome [5] | outcome [6] | outcome [7] | outcome [8]
active: growth inhibition [1] 91% | inhibition [2] 61% | growth inhibition [4] 99%

CN1CCC(N(Cc2ccc(-c3ccc(C(F)(F)F)cc3)cc2)C(=O)Cn2c(SCc3cccc(F)c3F)cc(=O)c3c2CCC3)CC1
active: growth inhibition [1] 83% | inhibition [2] 50% | growth inhibition [4] 89%
inactive: inhibition [3] 1% | outcome [5] | outcome [6] | outcome [7] | outcome [8]

CC1CCCCN1S(=O)(=O)c1ccc(NC(=O)c2cc(-c3ccccc3O)n[nH]2)cc1 (stereo not given)
active: growth inhibition [1] 96% | growth inhibition [4] 90%
inactive: inhibition [2] 26% | inhibition [3] -1% | outcome [5] | outcome [6] | outcome [7] | outcome [8]

CC[C@H](C)CNC(=O)c1cncc(-c2ccc(CN(C)C3CCN(C)CC3)cc2)c1
active: growth inhibition [1] 97% | growth inhibition [4] 101%
inactive: inhibition [2] -16% | inhibition [3] -2% | outcome [5] | outcome [6] | outcome [7] | outcome [8]

NC1CCN(Cc2cccc(-c3csc(-c4nc5ccccc5[nH]4)c3)c2)C1 (stereo not given)
inactive: growth inhibition [1] 10% | inhibition [2] 10% | inhibition [3] 2% | outcome [5] | outcome [6] | outcome [7] | outcome [8]
active: growth inhibition [4] 99%

c1ccc(-c2ccc3c(Nc4ccc5[nH]ccc5c4)ccnc3c2)nc1
inactive: inhibition [2] 11% | inhibition [3] -7% | outcome [5] | outcome [6] | outcome [7] | outcome [8]
active: growth inhibition [1] 78% | growth inhibition [4] 91%

CC(C)CC(NC(=O)c1cc2ccccc2s1)C(=O)N1CCCCCC1c1ccc(C(C)(C)C)cc1 (stereo not given)
active: growth inhibition [4] 91%
inactive: growth inhibition [1] 39% | inhibition [2] 23% | inhibition [3] -2% | outcome [5] | outcome [6] | outcome [7] | outcome [8]

Cc1cc(CN2CC[C@H](NC(=O)c3ccc(Cl)c(Cl)c3)C2)ccc1OC1CCN(Cc2ccccc2)CC1
active: inhibition [2] 59% | growth inhibition [4] 98%
inactive: growth inhibition [1] 29% | inhibition [3] -2% | outcome [5] | outcome [6] | outcome [7] | outcome [8]

CCCN1CCN(CCCCNc2c3ccccc3nc3ccccc23)CC1
active: growth inhibition [4] 100%
inactive: growth inhibition [1] 0% | inhibition [2] 34% | inhibition [3] -8% | outcome [5] | outcome [6] | outcome [7] | outcome [8]

O=S(=O)(NC1CCN(c2ccnc3cc(Cl)ccc23)C1)c1ccc(F)cc1 (stereo not given)
inactive: inhibition [2] 3% | inhibition [3] 3% | outcome [5] | outcome [6] | outcome [7] | outcome [8]
active: growth inhibition [1] 88% | growth inhibition [4] 98%

CC(C)C[C@@H](/C=N/NC(N)=O)NC(=O)[C@H](CC(C)C)NC(=O)[C@H](CC(C)C)NC(=O)OCc1ccccc1
active: growth inhibition [1] 99% | growth inhibition [4] 100%
inactive: inhibition [2] 41% | inhibition [3] -1% | outcome [5] | outcome [6] | outcome [7] | outcome [8]

N#Cc1ccc(C(=O)NC2CCN(CCCCCNC(=O)/C=C/c3ccc(Cl)c(Cl)c3)CC2)cc1
inactive: growth inhibition [1] 1% | inhibition [2] 13% | inhibition [3] -4% | outcome [5] | outcome [6] | outcome [7] | outcome [8]
active: growth inhibition [4] 98%

Cc1cccc(C(=O)NCCCN2CCC(NC(=O)/C=C/c3ccc(Cl)c(Cl)c3)CC2)c1
inactive: growth inhibition [1] 23% | inhibition [2] 39% | inhibition [3] 1% | outcome [5] | outcome [6] | outcome [7] | outcome [8]
active: growth inhibition [4] 98%

CC[C@H](C)CNC(=O)c1cncc(-c2ccc(CNC3CCCC3)cc2)c1
inactive: growth inhibition [1] 5% | inhibition [2] -25% | inhibition [3] 0% | outcome [5] | outcome [6] | outcome [7] | outcome [8]
active: growth inhibition [4] 97%

Cc1nc2ccc([N+](=O)[O-])cc2c(=O)n1OCc1ccccc1
inactive: growth inhibition [1] -1% | inhibition [2] 2% | inhibition [3] -2% | outcome [5] | outcome [6] | outcome [7] | outcome [8]
active: growth inhibition [4] 98%

CCOC(=O)N1CCN(C(=O)Nc2ccc(Cl)cc2)CC1
active: growth inhibition [4] 92%
inactive: growth inhibition [1] -2% | inhibition [2] 4% | inhibition [3] 0% | outcome [5] | outcome [6] | outcome [7] | outcome [8]

c1ccc(Oc2ccc(Nc3ccnc(Nc4cccc(CNCCCN5CCOCC5)c4)n3)cc2)cc1
inactive: inhibition [2] -1% | inhibition [3] -1% | outcome [5] | outcome [6] | outcome [7] | outcome [8]
active: growth inhibition [1] 50% | growth inhibition [4] 100%

COc1cc2c(cc1NC(=O)CN1CCN(C(=O)c3ccco3)CC1)oc1ccccc12
active: growth inhibition [1] 96% | growth inhibition [4] 96%
inactive: inhibition [2] 13% | inhibition [3] -2% | outcome [5] | outcome [6] | outcome [7] | outcome [8]

CCN1CCc2nc3ccccc3c(C(=O)Nc3ccc(C#N)cc3)c2C1
inactive: inhibition [2] 24% | inhibition [3] -1% | outcome [5] | outcome [6] | outcome [7] | outcome [8]
active: growth inhibition [1] 72% | growth inhibition [4] 99%
